Some test systems named below: SK-MEL-2 melanoma; EKVX NSCLC; SN12C renal; UO-31 renal; TK-10 renal; ACHN renal; CAKI-1 renal; A498 renal; CCRF-CEM leukemia; MOLT-4 leukemia; SR leukemia; RPMI-8226 leukemia; OVCAR-8 ovarian; OVCAR-5 ovarian; OVCAR-4 ovarian; SK-OV-3 ovarian; IGROV1 ovarian; OVCAR-3 ovarian; HS 578T breast; NCI/ADR-RES ovarian.
Holding throughout (assay): NCI-60 one-dose screen, 48 h (100 = growth as untreated, 0 = no growth, -100 = all killed)
Common to all, as to conditions: 10 µM unless noted

Structures are written as SMILES. The panel holds about 83,000 compounds, 20% with a hit somewhere; the sample as a whole holds those more often.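 Cell lines were cultured in 96-well plates, exposed to a single compound concentration, and assessed for percent growth 48 hours later.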 Values without a mark were called inactive. Calls of active or inactive are those of the source. How the source made its calls: active means growth percent below 10; inactive means the rest.

In the case of `Cc1ccccc1NC(=O)Cn1cc(CN2CCN(c3ccnc4cc(Cl)ccc34)CC2)nn1`, the growth was 110% with SK-MEL-2 melanoma; 97.1% with EKVX NSCLC; 94.7% with SN12C renal; 71.1% in the assay on UO-31 renal; 102% in the assay on TK-10 renal; 95% in the assay with ACHN renal. The growth was 80.3% in the assay on CAKI-1 renal; 84.8% in the assay with A498 renal; -33.5% (active) in the assay with CCRF-CEM leukemia; 45.3% with MOLT-4 leukemia; 86.8% in the assay with SR leukemia; 79.7% with RPMI-8226 leukemia. For the same compound, the growth is 103% in the assay with OVCAR-8 ovarian; 103% with OVCAR-5 ovarian; 94% in the assay with OVCAR-4 ovarian; 95.6% with SK-OV-3 ovarian; 99.8% with IGROV1 ovarian; 105% in the assay with OVCAR-3 ovarian. Besides, the growth was 85.5% with HS 578T breast and 99.1% in the assay with NCI/ADR-RES ovarian.
On to `O=c1n(C2OC(CO)C(O)C2O)ccc2nccn12` (stereo not given), for which the growth is 126% in the assay on SK-MEL-2 melanoma; 108% in the assay with EKVX NSCLC; 107% in the assay with SN12C renal; 99.8% with UO-31 renal; 122% in the assay with TK-10 renal; 104% with ACHN renal. The growth with CAKI-1 renal is 102%; in the assay with A498 renal it was 95.8%; with CCRF-CEM leukemia, 99.5%; in the assay with MOLT-4 leukemia, 97.9%; with SR leukemia it was 88.2%; with RPMI-8226 leukemia, 114%. Further, the growth in the assay on OVCAR-8 ovarian is 92%; with OVCAR-5 ovarian it was 115%; in the assay with OVCAR-4 ovarian, 117%; with SK-OV-3 ovarian it was 117%; with IGROV1 ovarian it was 113%; in the assay on OVCAR-3 ovarian, 107%. The figures for the growth in the assay on HS 578T breast and in the assay with NCI/ADR-RES ovarian were 101% and 113%, respectively.
Turning to `Cc1ccc(S(=O)(=O)c2nc(-c3ccccc3)oc2S(C)=O)cc1` (stereo not given), the growth in the assay with SK-MEL-2 melanoma was 50.3%; in the assay with EKVX NSCLC it was 55.6%; in the assay with SN12C renal it was 40.2%; in the assay on UO-31 renal, -80.5% (active); in the assay with TK-10 renal it was -94.8% (active); with ACHN renal, -99.2% (active). Also, the growth was -98.4% (active) in the assay with CAKI-1 renal; 75.9% in the assay on A498 renal; -41% (active) in the assay on CCRF-CEM leukemia; -29.5% (active) in the assay on MOLT-4 leukemia; -26.8% (active) in the assay with SR leukemia; -51.3% (active) with RPMI-8226 leukemia. Also, the growth is 2.01% (active) in the assay on OVCAR-8 ovarian; 45% in the assay with OVCAR-5 ovarian; 37.3% in the assay with OVCAR-4 ovarian; 83.6% in the assay with SK-OV-3 ovarian; -50.6% (active) with IGROV1 ovarian; -89.3% (active) in the assay on OVCAR-3 ovarian. Besides, the growth in the assay on HS 578T breast was 78.9%; in the assay on NCI/ADR-RES ovarian, 70.1%.
Take `CC1(C)C2=C(C(=O)N1Cc1ccccc1)C(c1ccco1)N(C(=O)C1CCC1)CCN2` (stereo not given): the growth was 94.3% in the assay with SK-MEL-2 melanoma; 97.4% with EKVX NSCLC; 93.4% with SN12C renal; 90.5% with UO-31 renal; 93.9% in the assay on TK-10 renal; 111% in the assay with ACHN renal. For the same compound, the growth was 91.9% in the assay with CAKI-1 renal; 113% in the assay with A498 renal; 105% in the assay with CCRF-CEM leukemia; 102% with MOLT-4 leukemia; 94.9% with SR leukemia; 106% in the assay with RPMI-8226 leukemia. In addition, the growth in the assay with OVCAR-8 ovarian was 115%; with OVCAR-5 ovarian, 95.6%; in the assay on OVCAR-4 ovarian, 97.1%; in the assay with SK-OV-3 ovarian it was 103%; in the assay on IGROV1 ovarian, 103%; in the assay on OVCAR-3 ovarian, 107%. In addition, the figures for the growth in the assay with HS 578T breast and in the assay with NCI/ADR-RES ovarian were 121% and 100%, respectively.
As for `CC(=O)Cc1nsc(NC(=O)c2cc(-c3cc(Cl)ccc3Cl)oc2C)n1`, the growth in the assay with SK-MEL-2 melanoma was 101%; in the assay on EKVX NSCLC, 98.4%; in the assay with SN12C renal, 101%; in the assay on UO-31 renal, 107%; with TK-10 renal, 151%; in the assay with ACHN renal, 106%. Moreover, the growth in the assay with CAKI-1 renal was 98.9%; with A498 renal, 105%; in the assay with CCRF-CEM leukemia it was 108%; in the assay with MOLT-4 leukemia, 101%; in the assay with SR leukemia it was 98.5%; in the assay with RPMI-8226 leukemia it was 100%. The growth in the assay with OVCAR-8 ovarian was 102%; in the assay on OVCAR-5 ovarian it was 111%; in the assay with OVCAR-4 ovarian it was 113%; with SK-OV-3 ovarian it was 104%; with IGROV1 ovarian, 109%; with OVCAR-3 ovarian it was 110%. In addition, the growth in the assay with HS 578T breast is 106%; with NCI/ADR-RES ovarian, 108%.
Turning to `c1ccc2cc(Cn3cc[n+](Cc4ccc5ccccc5c4)c3)ccc2c1`, the growth in the assay with SK-MEL-2 melanoma is -11.5% (active); with EKVX NSCLC it was 51.7%; in the assay with SN12C renal it was 18.2%; with UO-31 renal it was 70.6%; with TK-10 renal it was 8.12% (active); in the assay with ACHN renal it was 90.6%. The growth with CAKI-1 renal was 96%; in the assay with A498 renal, 75.9%; with CCRF-CEM leukemia, 21.7%; in the assay on MOLT-4 leukemia, 25%; in the assay with SR leukemia it was 22.3%; in the assay with RPMI-8226 leukemia, -0.408% (active). In addition, the growth with OVCAR-8 ovarian is 10.9%; in the assay with OVCAR-5 ovarian, 43%; in the assay with OVCAR-4 ovarian, 0.592% (active); in the assay on SK-OV-3 ovarian, 33.2%; in the assay with IGROV1 ovarian, -2.69% (active); with OVCAR-3 ovarian, 14.5%. Besides, the results for the growth with HS 578T breast and in the assay on NCI/ADR-RES ovarian were 58.8% and 99.5%, respectively.
`CCOC(=O)CC1C(CNC(=O)NC)OC(n2cnc3c(NC(=O)Nc4ccccc4)ncnc32)C1O[Si](C)(C)C(C)(C)C` (stereo not given): the growth with SK-MEL-2 melanoma was 54.3%; in the assay on EKVX NSCLC, 63.7%; with SN12C renal, 60.7%; with UO-31 renal, 57%; in the assay with TK-10 renal, 43.5%; in the assay on ACHN renal, 68.7%. Also, the growth with CAKI-1 renal was 81.6%; in the assay on A498 renal, 71.3%; in the assay on CCRF-CEM leukemia, 49.9%; with MOLT-4 leukemia it was 50.1%; with SR leukemia, 28.2%; in the assay on RPMI-8226 leukemia it was 11.2%. The growth in the assay on OVCAR-8 ovarian was 65.4%; in the assay on OVCAR-5 ovarian, 99.6%; in the assay on OVCAR-4 ovarian it was 61.2%; with SK-OV-3 ovarian, 93.6%; with IGROV1 ovarian it was 51.1%; with OVCAR-3 ovarian, 79.6%. Moreover, the figures for the growth in the assay on HS 578T breast and in the assay with NCI/ADR-RES ovarian were 43.9% and 85.6%, respectively.

These data come from PubChem BioAssay (NCI).
